# Only a selection was taken, and the strongest signals are over-represented in it overall.
# B1: Gal 7 (Homo sapiens) (protein)
# chain: MSNVPHKSSLPEGIRPGTVLRIRGLVPPNASRFHVNLLCGEEGGSDAALHFNPRLDTSEVVFNSKEGGSWGREESGPGVPFGRGQPFEVLIIASDDGFKAVVGDAQYHHFRHRLPLARVRLVEVGGDVQLDSVRIF
# Tests used:
# Experiment in all cases: glycan array binding signal (z-score within array); higher = stronger binding
# Conditions in all cases: glycan notation: IUPAC condensed, linker removed; mutation: R74S
# [1] = molecular target: Fuc(a1-2)Gal(b1-3)GlcNAc(b1-3)[Neu5Ac(a2-6)Gal(b1-4)GlcNAc(b1-6)]Gal(b1-4)Glc
# Summary of the method: (§1)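 Columns mapping to the same glycan were averaged after glycan names were converted to IUPAC-condensed notation. The data come from 3228 arrays in the Consortium for Functional Glycomics database, limited to those with an available protein sequence. Binding is reported as a within-array Z-score averaged across arrays of one protein sequence and across linkers.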
# Fuc(a1-2)Gal(b1-4)GlcNAc = molecular target: Fuc(a1-2)Gal(b1-4)GlcNAc
# Summary of the method: as §1
# [2] = molecular target: Fuc(a1-2)Gal(b1-4)GlcNAc(b1-2)Man(a1-3)[Fuc(a1-2)Gal(b1-4)GlcNAc(b1-2)Man(a1-6)]Man(b1-4)GlcNAc(b1-4)[Fuc(a1-6)]GlcNAc
# Summary of the method: as §1
# [3] = molecular target: Fuc(a1-2)Gal(b1-4)GlcNAc(b1-3)Gal(b1-4)GlcNAc(b1-2)Man(a1-3)[Fuc(a1-2)Gal(b1-4)GlcNAc(b1-3)Gal(b1-4)GlcNAc(b1-2)Man(a1-6)]Man(b1-4)GlcNAc(b1-4)GlcNAc
# Summary of the method: as §1
# [4] = molecular target: Fuc(a1-2)Gal(b1-4)GlcNAc(b1-6)GalNAc
# Summary of the method: as §1
# [5] = molecular target: Fuc(a1-2)Gal(b1-4)[Fuc(a1-3)]GlcNAc(b1-3)Gal(b1-4)[Fuc(a1-3)]GlcNAc(b1-3)Gal(b1-4)[Fuc(a1-3)]GlcNAc
# Summary of the method: as §1
# [6] = molecular target: Fuc(a1-2)Gal6S(b1-4)Glc6S
# Summary of the method: as §1
# [7] = molecular target: Fuc(a1-2)[Gal(a1-3)]Gal(b1-3)GlcNAc(b1-6)GalNAc
# Summary of the method: as §1
# [8] = molecular target: Fuc(a1-2)[Gal(a1-3)]Gal(b1-4)GlcNAc
# Summary of the method: as §1
# [9] = molecular target: Fuc(a1-2)[GalNAc(a1-3)]Gal(b1-3)GlcNAc(b1-2)Man(a1-3)[Fuc(a1-2)[GalNAc(a1-3)]Gal(b1-3)GlcNAc(b1-2)Man(a1-6)]Man(b1-4)GlcNAc(b1-4)GlcNAc
# Summary of the method: as §1
# [10] = molecular target: Fuc(a1-2)[GalNAc(a1-3)]Gal(b1-4)GlcNAc(b1-3)Gal(b1-4)GlcNAc(b1-3)Gal(b1-4)GlcNAc
# Summary of the method: as §1
# [11] = molecular target: Fuc(a1-3)[Gal(b1-4)]GlcNAc(b1-6)[Gal(b1-3)GlcNAc(b1-3)]Gal(b1-4)Glc
# Summary of the method: as §1
# Gal(a1-3)Gal(b1-4)Glc = molecular target: Gal(a1-3)Gal(b1-4)Glc
# Summary of the method: as §1
# [12] = molecular target: Gal(a1-4)Gal(b1-3)GlcNAc(b1-2)Man(a1-3)[Gal(a1-4)Gal(b1-3)GlcNAc(b1-2)Man(a1-6)]Man(b1-4)GlcNAc(b1-4)GlcNAc
# Summary of the method: as §1
# Gal(b1-3)Gal(b1-4)GlcNAc = molecular target: Gal(b1-3)Gal(b1-4)GlcNAc
# Summary of the method: as §1
# Gal(b1-3)GalNAc = molecular target: Gal(b1-3)GalNAc
# Summary of the method: as §1
# [13] = molecular target: Gal(b1-3)GlcNAc(b1-2)Man(a1-3)[Gal(b1-3)GlcNAc(b1-2)Man(a1-6)]Man(b1-4)GlcNAc(b1-4)[Fuc(a1-6)]GlcNAc
# Summary of the method: as §1
# Gal(b1-3)GlcNAc6S = molecular target: Gal(b1-3)GlcNAc6S
# Summary of the method: as §1
# [14] = molecular target: Gal(b1-3)[Fuc(a1-4)]GlcNAc(b1-6)GalNAc
# Summary of the method: as §1
# [15] = molecular target: Gal(b1-3)[Neu5Ac(a2-6)]GlcNAc(b1-4)Gal(b1-4)Glc
# Summary of the method: as §1
# [16] = molecular target: Gal(b1-4)GalNAc(a1-3)[Fuc(a1-2)]Gal(b1-4)GlcNAc
# Summary of the method: as §1
# [17] = molecular target: Gal(b1-4)GlcNAc(b1-3)Gal(b1-4)GlcNAc(b1-2)Man(a1-3)[Gal(b1-4)GlcNAc(b1-3)Gal(b1-4)GlcNAc(b1-2)Man(a1-6)]Man(b1-4)GlcNAc(b1-4)GlcNAc
# Summary of the method: as §1
# [18] = molecular target: Gal(b1-4)GlcNAc(b1-3)Gal(b1-4)GlcNAc(b1-2)[Gal(b1-4)GlcNAc(b1-3)Gal(b1-4)GlcNAc(b1-6)]Man(a1-6)[Gal(b1-4)GlcNAc(b1-3)Gal(b1-4)GlcNAc(b1-2)Man(a1-3)]Man(b1-4)GlcNAc(b1-4)GlcNAc
# Summary of the method: as §1
# [19] = molecular target: Gal(b1-4)GlcNAc(b1-3)Gal(b1-4)GlcNAc(b1-3)Gal(b1-4)GlcNAc(b1-2)[Gal(b1-4)GlcNAc(b1-3)Gal(b1-4)GlcNAc(b1-3)Gal(b1-4)GlcNAc(b1-6)]Man(a1-6)[Gal(b1-4)GlcNAc(b1-3)Gal(b1-4)GlcNAc(b1-3)Gal(b1-4)GlcNAc(b1-2)Man(a1-3)]Man(b1-4)GlcNAc(b1-4)[Fuc(a1-6)]GlcNAc
# Summary of the method: as §1
# [20] = molecular target: Gal(b1-4)GlcNAc(b1-3)Gal(b1-4)GlcNAc(b1-3)Gal(b1-4)GlcNAc(b1-3)Gal(b1-4)GlcNAc(b1-2)Man(a1-3)[Gal(b1-4)GlcNAc(b1-3)Gal(b1-4)GlcNAc(b1-3)Gal(b1-4)GlcNAc(b1-3)Gal(b1-4)GlcNAc(b1-2)Man(a1-6)]Man(b1-4)GlcNAc(b1-4)GlcNAc
# Summary of the method: as §1
binder,measurement,setting,value
B1,glycan array binding signal (z-score),[1],0.022
same,glycan array binding signal (z-score),Fuc(a1-2)Gal(b1-4)GlcNAc,-0.214
same,glycan array binding signal (z-score),[2],1.07
same,glycan array binding signal (z-score),[3],13.1
same,glycan array binding signal (z-score),[4],0.439
same,glycan array binding signal (z-score),[5],0.209
same,glycan array binding signal (z-score),[6],0.38
same,glycan array binding signal (z-score),[7],-0.325
same,glycan array binding signal (z-score),[8],-0.56
same,glycan array binding signal (z-score),[9],-0.27
same,glycan array binding signal (z-score),[10],-0.239
same,glycan array binding signal (z-score),[11],0.106
same,glycan array binding signal (z-score),Gal(a1-3)Gal(b1-4)Glc,0.28
same,glycan array binding signal (z-score),[12],-0.347
same,glycan array binding signal (z-score),Gal(b1-3)Gal(b1-4)GlcNAc,-0.425
same,glycan array binding signal (z-score),Gal(b1-3)GalNAc,-0.37
same,glycan array binding signal (z-score),[13],0.404
same,glycan array binding signal (z-score),Gal(b1-3)GlcNAc6S,-0.422
same,glycan array binding signal (z-score),[14],-0.149
same,glycan array binding signal (z-score),[15],-0.354
same,glycan array binding signal (z-score),[16],-0.282
same,glycan array binding signal (z-score),[17],3.67
same,glycan array binding signal (z-score),[18],1.49
same,glycan array binding signal (z-score),[19],3.31
same,glycan array binding signal (z-score),[20],5.53
